p53 reactivator: restores transcriptional activity of mutant p53 | H1299 p53-A138V BP100-luciferase reporter, luminescence, 24 h | actives 0.063% (n = 320,000) | Potency, µM (titrated, usually from 92.2 µM), without a hit: at the highest dose activity change, positive = activation, usual class: activators; further: potency means the concentration at half of the fitted maximal effect; % of control where 0% means no effect; nearly all actives have a fitted effect of over 45% in size
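H1299 (p53-null), stable ts p53-A138V + BP100-Luc; 1000 cells/well, Opti-MEM/10% FBS; cpd 4 pt, 1:5; 24 h, 37 deg C, 5% CO2; detection reagent 10 min RT; luminescence.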
GLP-1R inv ag: inverse agonists of human GLP-1 receptor; HEK293 GLP-1R CRE-luciferase, luminescence, 24 h; GLP-1R form is constitutively active; actives 1.6% (n = 410,000); P43220; Potency, µM (doses to about 38.3 µM), for the others: at the top dose activity change, negative = inhibition, most hits filed as inhibitors; further: potency means the concentration at half of the fitted maximal effect; on the % scale 0 is the no-effect control and ±100 the full control effect; nearly all actives have a fitted effect of over 55% in size
Target sequence (P43220 whole entry, looked up): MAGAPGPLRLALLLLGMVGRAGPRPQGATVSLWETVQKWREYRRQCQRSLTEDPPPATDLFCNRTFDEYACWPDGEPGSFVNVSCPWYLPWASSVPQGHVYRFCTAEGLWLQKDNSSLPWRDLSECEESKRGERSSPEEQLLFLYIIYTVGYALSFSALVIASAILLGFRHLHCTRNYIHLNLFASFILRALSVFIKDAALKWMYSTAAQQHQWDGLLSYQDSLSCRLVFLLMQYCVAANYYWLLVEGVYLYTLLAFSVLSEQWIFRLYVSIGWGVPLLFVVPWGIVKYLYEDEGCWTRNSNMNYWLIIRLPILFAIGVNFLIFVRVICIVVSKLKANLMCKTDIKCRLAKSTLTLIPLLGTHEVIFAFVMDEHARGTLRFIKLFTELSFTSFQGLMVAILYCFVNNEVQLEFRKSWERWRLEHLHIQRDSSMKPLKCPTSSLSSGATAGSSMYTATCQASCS
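Cells are plated, allowed 12 hours at 37 deg C, then treated with compounds for 24 hr before luciferase detection reagent is added and luminescence is read after 12 min at room temperature. The HEK293 line carries constitutively active GLP-1R with a cAMP-responsive reporter.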
HEK293 tox: cytotoxicity in counter-screen for GLP-1R inverse agonists. actives 0.13% (n = 410,000). Potency, µM (titrated, usually from 38.3 µM), for inactives: at the top dose activity change, negative = inhibition, actives largely listed as inhibitors. HEK293 cAMP-luciferase reporter cells, luminescence, 24 h;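 further: loss of luciferase light is scored as toxicity; potency means the concentration at half of the fitted maximal effect; on the % scale 0 is the no-effect control and ±100 the full control effect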
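To flag toxic compounds, the library was rerun on cells for 24 hr at 37 deg C and 5% CO2. Viability-linked luminescence was captured 12 min after adding luciferase detection reagent.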
ClpP mod: qHTS Assay for Activators of ClpP; Potency, µM (titrated, usually from 57.5 µM), for the others: at the top dose activity change, negative = active; actives 1.9% (n = 340,000); purified B. subtilis ClpP, FRET peptide cleavage, 20 min; active means well fitted falling curve with a large enough effect; inconclusive means small, poorly fitted or top-dose-only effect; inactive means no such curve, though single readings can be large or run the other way; further: potency means the concentration at half of the fitted maximal effect; the source files actives as falling curves though it sought activators and does not explain the sign; nearly all actives have a fitted effect of over 65% in size
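ClpP 10 microg/mL final, pH 8 Tris/KCl buffer with BSA, glycerol, Tween-20; compound pinned in; FRET-FV substrate; RT 20 min; Ex320/Em430; ΔFRET vs ADEP 5.8 microM, DMSO, no enzyme.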
LDHA block: LDHA (human) enzyme inhibition. P00338. actives 0.15% (n = 480,000). purified LDHA, NADH/diaphorase-resazurin fluorescence; active compounds read low. activity change, % (values are at about 110 or 230 µM). AID 1347041; in the data active means activity change below about -30%; inconclusive means mostly about -25% to -30%;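 further: plate controls were DMSO wells for no effect and wells without enzyme for full effect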
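Remaining NADH was detected by diaphorase (0.133 mg/mL) converting 37 µM resazurin to fluorescent resorufin, read at 0 and 20 minutes. The preceding 5-minute room-temperature reaction used 2 nM LDHA, 0.2 mM sodium pyruvate and 0.06 mM NADH at pH 7.4.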
GLP-1R agonist: GLP-1 receptor (human) agonism | actives 0.007% (n = 380,000) | AID 624172 | HEK293 GLP-1R CRE-luciferase, luminescence, 4-6 h; cells express a hypersensitive GLP-1R form | Potency, µM (doses to about 45.6 µM), for the others: at the top dose activation, actives largely listed as activators | P43220; further: potency means the concentration at half of the fitted maximal effect; % of control where 0% means no effect
Starred values were filed as active, the others as inactive; [ ] = another dose, or the depositor's remark. Rows were chosen to be rich in hits. Some 2.9% of all compounds tested hit in one or more screens of this group. Unless noted, the call rests on the fitted dose curve; in most records, active means well fitted curve in the direction sought with a large enough effect; inconclusive means small, poorly fitted or top-dose-only effect, or another doubt; inactive means no such curve, though single readings can be large; an effect the other way counts as inactive or inconclusive.

Cc1[nH]c2ccccc2c1C1=CN2CCS(=O)(=O)N=C2S1 was read as p53 reactivator -10.0%, GLP-1R inv ag -18.6%, HEK293 tox -2.8%, ClpP mod -0.6%, LDHA block -9.3 and GLP-1R agonist 1.1%.
`COC(=O)c1ccc2c(c1)C(=O)/C(=C/c1ccc(C)cc1)O2` gave p53 reactivator 10.2%, GLP-1R inv ag 6.1%, HEK293 tox -3.3%, ClpP mod 28.2µM*, LDHA block 0.0 and GLP-1R agonist 6.3%.
`Cc1ccc(S(=O)(=O)Nc2cccc(C(=O)NC3CCN(Cc4ccccc4)CC3)c2)cc1F` gave p53 reactivator -2.6%, GLP-1R inv ag inconclusive, HEK293 tox inconclusive, ClpP mod -3.8%, LDHA block 1.8 and GLP-1R agonist -7.1%.
For COc1cc(C2Nc3ccccc3C(=O)N2c2ccccc2)c(Br)cc1OCC(=O)O (centres undefined) the results were p53 reactivator 16.2%, GLP-1R inv ag 21.4%, HEK293 tox 43.8%, ClpP mod 31.6µM*, LDHA block -1.8 and GLP-1R agonist 6.8%.
`CCOC(=O)c1ccccc1NC(=O)Cn1c2ncccc2c(=O)n1-c1ccccc1` gave GLP-1R inv ag 9.5%, HEK293 tox 1.5%, ClpP mod 11.2µM* and LDHA block -3.1.
For O=C(OCC(=O)N1CCc2ccccc21)c1ccc[nH]c1=O the results were p53 reactivator -2.3%, GLP-1R inv ag 3.7%[7.66 µM], HEK293 tox 0.1%[7.66 µM], ClpP mod 28.2µM*, LDHA block -3.0 and GLP-1R agonist 0.4%.
`COc1ccc(C(=O)/C=C/c2ccccc2)c(OC)c1` gave p53 reactivator inconclusive, GLP-1R inv ag 10µM*, HEK293 tox -16.4%, ClpP mod -2.6%, LDHA block -2.8 and GLP-1R agonist 1.3%.
Cc1cccc(NC(=O)c2ncoc2-c2cccs2)c1C was read as LDHA block 3.2.
Screening Cc1cccc(C)c1OCc1cc(C(=O)N2CCN(c3ccccc3)CC2C)no1 (centres undefined) returned p53 reactivator 4.0%, GLP-1R inv ag inconclusive, HEK293 tox -4.4%, ClpP mod 1.2%, LDHA block 8.0 and GLP-1R agonist 3.6%.
`CN1CCN(S(=O)(=O)c2cccc(C(=O)NCCC3=CCCCC3)c2)CC1` gave p53 reactivator -5.8%, GLP-1R inv ag inconclusive, HEK293 tox -4.6%, ClpP mod -5.1%, LDHA block -6.4 and GLP-1R agonist -2.1%.
Screening CCOC(=O)C1=C(COC(=O)C2CC(=O)N(c3ccccc3F)C2)NC(=O)NC1C (centres undefined) returned p53 reactivator 1.7%, GLP-1R inv ag 1.9%, HEK293 tox -3.3%, ClpP mod 0.1%, LDHA block -0.2 and GLP-1R agonist -2.7%.
`COc1cc(-c2n[nH]c(=O)o2)cc(OC)c1OC` gave p53 reactivator -7.3%, GLP-1R inv ag 20.2%, HEK293 tox 78.7%, ClpP mod 15.8µM*, LDHA block -0.1 and GLP-1R agonist 1.6%.
`CCCCNS(=O)(=O)c1ccc(NC(=O)C(Sc2ccccc2)c2ccccc2)cc1` (centres undefined) gave p53 reactivator -10.4%, GLP-1R inv ag 4.47µM*, HEK293 tox -11.8%, ClpP mod -2.7%, LDHA block 0.8 and GLP-1R agonist -5.0%.
OC(COc1ccc2ccccc2c1Br)Cn1cnc(-c2ccccc2)c1 (centres undefined) was read as p53 reactivator -7.7%, GLP-1R inv ag 10µM*, HEK293 tox -22.6%, ClpP mod 1.3%, LDHA block -0.3 and GLP-1R agonist 5.0%.
Screening COc1ccc(NS(=O)(=O)c2ccc3oc(=O)c4[nH]c(=O)c(=O)n(C)c4c3c2)cc1 returned p53 reactivator 9.3%, GLP-1R inv ag -5.2%, HEK293 tox 7.6%, ClpP mod 20µM*, LDHA block -15.9 and GLP-1R agonist 1.6%.
`Cc1ccc(S(=O)(=O)N2CCC(C(=O)O)CC2)cc1` gave p53 reactivator -1.1%, GLP-1R inv ag -21.3%, HEK293 tox -4.6%, LDHA block -5.2 and GLP-1R agonist -3.2%.
